The text below walks through data of the supplement of paper PMC6522484.

The subject of assay [1] is DLD1. The assay can be described thus: cell viability (CellTiter-Glo) relative to plate median (fraction of plate median); higher = more viable cells. Conditions: 5 µM; treatment time 24 h; reporter: 7TFP. In outline:
(§1)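 After seeding in 384-well plates, colorectal cancer cell lines carrying stable lentiviral TCF/Wnt firefly luciferase reporters (7TFP or TCF4/Wnt) were left 24 h. Library compounds were then added at a final 5 µM for 24 h. A Tecan F500 reader measured firefly luciferase or CellTiterGlo luminescence on parallel plates, with each well normalised to the plate median by webcellHTS2 (additive, no log transformation), and two independent replicates averaged.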
In general terms: In ATP-based viability assays light output follows the ATP content of the culture.

A further assay deals with HCT116. The description is as above. Conditions: 5 µM; treatment time 24 h; reporter: TCF4/Wnt. A digest of the protocol: as §1
Assay [2] deals with SW480. The assay is described as above. Conditions: 5 µM; treatment time 24 h; reporter: 7TFP. A digest of the protocol:
as §1

The test system of assay [3] is DLD1. The assay can be described thus: TCF/Wnt firefly luciferase reporter signal relative to plate median (fraction of plate median); higher = higher Wnt reporter signal. Conditions: 5 µM; treatment time 24 h; reporter: 7TFP. In outline: as §1
Assay [4] relates to SW480. The assay is described as above. Conditions: 5 µM; treatment time 24 h; reporter: 7TFP. A digest of the protocol:
as §1

± gives the standard deviation of the averaged measurements.

Consider `COc1ccc(-c2oc3cc(OC)c(OC)c(OC)c3c(=O)c2OC)cc1`, for which the cell viability was found to be 0.978 ± 0.06 in the assay on DLD1 [1], 0.918 ± 0.06 with HCT116 and 1.02 ± 0.021 with SW480 [2]. Besides, the “TCF/Wnt firefly luciferase reporter signal” value with DLD1 [3] is 1.055 ± 0.0071; in the assay on SW480 [4] it was 0.917 ± 0.087.

For the compound `C=C(NC(=O)C(=C)NC(=O)c1csc(C2=N[C@@H]3c4csc(n4)[C@H]4NC(=O)c5csc(n5)[C@H]([C@](C)(O)[C@@H](C)O)NC(=O)[C@H]5CSC(=N5)/C(=C/C)NC(=O)[C@H]([C@@H](C)O)NC(=O)c5csc(n5)[C@]3(CC2)NC(=O)[C@H](C)NC(=O)C(=C)NC(=O)[C@H](C)NC(=O)[C@H]([C@@H](C)CC)N[C@@H]2C=Cc3c([C@H](C)O)cc(nc3[C@H]2O)C(=O)O[C@@H]4C)n1)C(N)=O`, the cell viability in the assay with DLD1 [1] came out at 0.927 ± 0.044; in the assay on HCT116, 1.05; in the assay on SW480 [2] it was 0.999 ± 0.044. Moreover, the “TCF/Wnt firefly luciferase reporter signal” value with DLD1 [3] was 0.966 ± 0.18; in the assay on SW480 [4] it was 1.05 ± 0.071.

For `CC1(C)[C@@H](O)CC[C@]2(C)[C@H]3C(=O)C=C4[C@@H]5C[C@@](C)(C(=O)O)CC[C@]5(C)CC[C@@]4(C)[C@]3(C)CC[C@@H]12`, the cell viability was 1.01 ± 0.059 with DLD1 [1], 1.03 ± 0.098 with HCT116 and 1.05 ± 0.057 in the assay with SW480 [2]. Besides, the “TCF/Wnt firefly luciferase reporter signal” value is 1.04 ± 0.22 in the assay with DLD1 [3] and 1.12 ± 0.13 with SW480 [4].

In the case of `C/C=C/C=C/[C@@H]1O[C@](O)([C@H](CC)C(=O)NC/C=C/C=C(\C)[C@@H](OC)[C@@H](C)[C@@H]2O[C@H](/C=C/C=C/C=C(\C)C(=O)c3c(O)ccn(C)c3=O)[C@H](O)[C@@H]2O)C[C@H](O)C1(C)C` (single isomer, unassigned; isomere) [Heneicomycin (Isomere)], the cell viability in the assay with DLD1 [1] came to 0.948 ± 0.037; with HCT116, 1.04 ± 0.14; in the assay on SW480 [2] it was 1.035 ± 0.0071. Besides, the “TCF/Wnt firefly luciferase reporter signal” value in the assay on DLD1 [3] is 1.05 ± 0.064; with SW480 [4], 1.03 ± 0.021.

On to `CC(C)C(=O)Nc1ccc([N+](=O)[O-])c(C(F)(F)F)c1`, for which the values for the cell viability in the assay on DLD1 [1], in the assay with HCT116 and in the assay on SW480 [2] were 1.055 ± 0.0071, 0.984 ± 0.037 and 1.02 ± 0.029, respectively. For the same compound, the “TCF/Wnt firefly luciferase reporter signal” value in the assay with DLD1 [3] is 0.924 ± 0.047; in the assay on SW480 [4], 0.9955 ± 0.0064.

`OC(CCN1CCCCC1)(c1ccccc1)C1CCCCC1` (stereo not given): the figures for the cell viability in the assay with DLD1 [1], in the assay with HCT116 and in the assay with SW480 [2] were 0.963 ± 0.03, 0.932 ± 0.033 and 0.945 ± 0.052, respectively. Also, the “TCF/Wnt firefly luciferase reporter signal” value was 0.855 ± 0.052 in the assay with DLD1 [3] and 0.917 ± 0.018 in the assay with SW480 [4].

As to `Cc1cccc(CN2CCN(C(c3ccccc3)c3ccc(Cl)cc3)CC2)c1` (stereo not given), the cell viability in the assay on DLD1 [1] turned out to be 1.06 ± 0.028; in the assay on HCT116 it was 1.05 ± 0.028; with SW480 [2], 0.987 ± 0.0099. The “TCF/Wnt firefly luciferase reporter signal” value in the assay with DLD1 [3] is 1.02 ± 0.038; in the assay on SW480 [4] it was 0.998 ± 0.046.

Regarding `CC(CN(C)C)CN1c2ccccc2Sc2ccccc21` (stereo not given), the cell viability in the assay on DLD1 [1] worked out at 1 ± 0.12; in the assay on HCT116 it was 1.02 ± 0.065; in the assay with SW480 [2], 1.06 ± 0.057. In addition, the entries for the “TCF/Wnt firefly luciferase reporter signal” value in the assay with DLD1 [3] and with SW480 [4] were 0.997 ± 0.15 and 1.08 ± 0.071, respectively.

With `C[C@@H]1C[C@H]2O[C@@H]2/C=C\C=C\C(=O)Cc2c(Cl)c(O)cc(O)c2C(=O)O1` [Radicicol], the cell viability in the assay on DLD1 [1] came out at 1.07 ± 0.035; in the assay on HCT116, 0.802 ± 0.086; in the assay on SW480 [2] it was 1.07 ± 0.099. Also, the “TCF/Wnt firefly luciferase reporter signal” value in the assay on DLD1 [3] came out at 0.898 ± 0.16; in the assay on SW480 [4], 0.785 ± 0.035.

Regarding `CC(C)[C@H]1CC[C@H](C(=O)N[C@H](Cc2ccccc2)C(=O)O)CC1`, the cell viability amounted to 0.905 ± 0.0028 with DLD1 [1], 0.972 ± 0.0014 with HCT116 and 0.973 ± 0.067 in the assay on SW480 [2]. In addition, the “TCF/Wnt firefly luciferase reporter signal” value turned out to be 1.03 ± 0.014 with DLD1 [3] and 0.983 ± 0.014 with SW480 [4].

As for `COc1ccc(Cl)cc1C(=O)NCCc1ccc(S(=O)(=O)NC(=O)NC2CCCCC2)cc1`, the results for the cell viability in the assay on DLD1 [1], with HCT116 and in the assay with SW480 [2] were 1.005 ± 0.0071, 0.962 ± 0.082 and 0.976 ± 0.049, respectively. Besides, the “TCF/Wnt firefly luciferase reporter signal” value in the assay on DLD1 [3] worked out at 1.12 ± 0.13; in the assay on SW480 [4], 1.14 ± 0.05.

Regarding `COc1cc(/C=C/C(=O)CC(=O)/C=C/c2ccc(O)c(OC)c2)ccc1O`, the figures for the cell viability with DLD1 [1], with HCT116 and in the assay with SW480 [2] were 1.02 ± 0.061, 1.02 ± 0.093 and 1.05 ± 0.014, respectively. Moreover, the “TCF/Wnt firefly luciferase reporter signal” value in the assay with DLD1 [3] is 1.13 ± 0.14; in the assay on SW480 [4] it was 0.982 ± 0.14.

In the case of `O=C(OOC(=O)c1ccccc1)c1ccccc1`, the values for the cell viability with DLD1 [1], with HCT116 and in the assay with SW480 [2] were 1.015 ± 0.0071, 1.12 ± 0.16 and 0.998 ± 0.031, respectively. The “TCF/Wnt firefly luciferase reporter signal” value was 0.96 ± 0.071 in the assay with DLD1 [3] and 1.03 ± 0.053 in the assay on SW480 [4].

As for `O=CN(O)CCCC(NC(=O)C(CO)NC(=O)C1COC(c2ccccc2O)=N1)C(=O)NCCC(=O)NC1CCCN(O)C1=O` (stereo not given) [Oxachelin], the cell viability amounted to 0.9715 ± 0.0092 in the assay with DLD1 [1], 1.07 ± 0.16 in the assay on HCT116 and 1.03 ± 0.059 with SW480 [2]. Further, the figures for the “TCF/Wnt firefly luciferase reporter signal” value in the assay on DLD1 [3] and in the assay with SW480 [4] were 1.11 ± 0.021 and 1.03 ± 0.085, respectively.
